# Results published in PubChem BioAssay AID540359 (Broad Institute, 2011).
# Measured potencies and affinities stand elsewhere. Values without a mark were called inactive. How the calls were made is not given here.
# Target: UDP-galactopyranose mutase (Mycobacterium tuberculosis (strain ATCC 25618 / H37Rv)) (UniProt P9WIQ1)
# Assay: UDP galactopyranose mutase inhibitors, Mycobacterium tuberculosis, cherry pick dose confirmation (AID 540359)
# Conditions: purified UGM enzyme, plate reader activity; series mostly up to 50 µM; activity change, negative = inhibition: at the top concentration
# Sequence of UDP-galactopyranose mutase (Mycobacterium tuberculosis (strain ATCC 25618 / H37Rv)) (P9WIQ1 whole entry, looked up): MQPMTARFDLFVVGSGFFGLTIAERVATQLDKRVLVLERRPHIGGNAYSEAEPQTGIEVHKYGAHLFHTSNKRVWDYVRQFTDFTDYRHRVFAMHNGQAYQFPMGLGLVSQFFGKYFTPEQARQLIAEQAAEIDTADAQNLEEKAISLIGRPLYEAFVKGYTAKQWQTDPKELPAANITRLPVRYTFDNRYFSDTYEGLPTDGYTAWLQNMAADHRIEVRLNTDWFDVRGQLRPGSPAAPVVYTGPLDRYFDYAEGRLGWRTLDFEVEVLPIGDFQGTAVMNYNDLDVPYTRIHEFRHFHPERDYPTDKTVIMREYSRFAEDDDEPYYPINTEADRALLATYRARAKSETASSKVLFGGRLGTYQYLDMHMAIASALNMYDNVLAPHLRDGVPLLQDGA
row,Structure (SMILES),"activity change, negative = inhibition [%]"
1,COc1cccc2c(=O)cn[nH]c12,-12.8
2,CC(N)=Nc1ccc([N+](=O)[O-])cc1,-0.037
3,O=C(OCc1ccc(Br)cc1)c1cnc(Cl)c(Cl)c1,-1.03
4,COc1ccccc1NS(=O)(=O)c1cc(N)ccc1N1CCCC1,-3.52
5,CCOc1cc(/C=C2\CCCc3c2nc2ccccc2c3C(=O)O)ccc1OC,-2.82
6,COc1ccc(-c2cc(=O)[nH]c3ccccc23)cc1,-4.6
7,COc1ccccc1N1N=C(C(=O)c2ccccc2)C2C(=O)N(c3ccc(Br)cc3)C(=O)C21 (stereo unspecified),-10.5
8,COc1cc2c3nnc(-c4ccccc4)c-3cn(Cc3ccccc3F)c2cc1OC,-5.43
9,O=c1[nH]c(=O)n(-c2ccc(F)cc2)c(O)c1/C=C1\C=Nc2ccccc21,14.2
10,COc1ccc(N(CC(=O)N/N=C/c2ccc(-c3ccc([N+](=O)[O-])cc3)o2)S(=O)(=O)c2ccc(C)cc2)cc1,0.687
11,CCOC(=O)CNc1ccc2c(c1)OCO2,-14.6
